This is an account of results in PubChem BioAssay.

Assay [1] in a line: antimalarial activity against Dd2 strain (AID 2302;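 active = growth inhibition above 50% at the single 2 µM test dose, taken to imply half-maximal potency below 2 µM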;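 also: 0% = DMSO untreated growth and 100% = chloroquine plus artemisinin killed control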). The conditions noted are these: P. falciparum Dd2 in RBCs, LDH growth readout, 72 h; at 2 µM; hits give high values.
A short description of assay [2]: human hepatoma cell viability loss – ATP luminescence, cytotoxicity control for P. falciparum antimalarial project, primary screen (AID 2303;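 active = inhibition above 50%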;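 also: 0% = DMSO wells and 100% = digitonin-killed cells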). The conditions noted are these: HepG2 viability, 24-48 h, at 10 µM, hits give high values.
The target in assay [3] is L-lactate dehydrogenase (Plasmodium falciparum (isolate CDC / Honduras)) (UniProt Q27743). Nature of the assay: PfLDH activity inhibition – cell lysate, 3D7 strain, counter-screen for P. falciparum growth inhibition project (AID 2304).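 Also: 0% = vehicle and 100% = reference inhibitor.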 The conditions noted are these: P. falciparum 3D7 crude extract, LDH APAD/NBT absorbance; at 2 µM; hits give high values.
Sequence of L-lactate dehydrogenase (Plasmodium falciparum (isolate CDC / Honduras)) (Q27743 whole entry, looked up): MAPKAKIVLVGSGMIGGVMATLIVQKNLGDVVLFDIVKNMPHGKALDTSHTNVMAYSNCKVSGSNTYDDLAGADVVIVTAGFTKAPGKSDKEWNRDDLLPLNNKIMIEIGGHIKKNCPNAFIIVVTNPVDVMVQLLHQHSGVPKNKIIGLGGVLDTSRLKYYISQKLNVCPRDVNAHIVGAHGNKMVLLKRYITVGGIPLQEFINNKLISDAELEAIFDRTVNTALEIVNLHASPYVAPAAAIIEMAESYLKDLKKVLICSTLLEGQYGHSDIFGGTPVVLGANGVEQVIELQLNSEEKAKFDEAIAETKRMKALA
Assay [4] in a line: inhibition of 3D7 malaria parasite growth – strain 3D7 (AID 2306).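 Also: 0% = DMSO wells and 100% = chloroquine plus artemisinin control wells.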 The conditions noted are these: P. falciparum 3D7 erythrocytic growth, LDH absorbance, 72 h; at 2 µM; hits give high values.
The target in assay [5] is Calcium-dependent protein kinase 1 (Plasmodium falciparum (isolate 3D7)) (UniProt P62344). In words: PfCDPK1 kinase inhibitors, biochemical, TCAMS library (AID 1159585; cut-off not given, nearly all actives have IC50 up to about 0.98 µM;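 also: inhibitors leave more ATP so luminescence rises with inhibition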). The conditions noted are these: recombinant PfCDPK1, Kinase-Glo ATP depletion luminescence. In general terms: In Kinase-Glo more light means more ATP remaining.
Sequence of Calcium-dependent protein kinase 1 (Plasmodium falciparum (isolate 3D7)) (P62344 whole entry, looked up): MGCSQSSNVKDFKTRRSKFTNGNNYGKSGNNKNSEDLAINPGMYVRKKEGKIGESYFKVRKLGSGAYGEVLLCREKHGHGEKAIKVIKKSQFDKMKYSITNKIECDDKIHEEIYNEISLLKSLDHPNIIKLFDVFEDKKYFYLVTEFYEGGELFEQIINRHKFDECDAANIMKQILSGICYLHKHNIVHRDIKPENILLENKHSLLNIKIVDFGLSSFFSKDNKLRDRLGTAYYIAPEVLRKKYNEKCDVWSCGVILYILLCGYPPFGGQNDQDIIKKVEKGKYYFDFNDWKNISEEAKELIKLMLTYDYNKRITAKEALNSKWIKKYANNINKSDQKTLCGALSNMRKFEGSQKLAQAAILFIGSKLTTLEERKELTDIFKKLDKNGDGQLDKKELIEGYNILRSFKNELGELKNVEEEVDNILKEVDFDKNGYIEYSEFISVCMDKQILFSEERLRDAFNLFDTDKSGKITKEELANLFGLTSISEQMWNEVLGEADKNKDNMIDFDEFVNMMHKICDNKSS
Assay [6] has as its target Plasmodium falciparum protein kinase 6 (PK6, PF3D7_1337100) (UniProt Q8IDW1). In words: PfPK6 kinase inhibitors, biochemical, TCAMS library (AID 1159586). The conditions noted are these: recombinant PfPK6, Kinase-Glo ATP depletion luminescence.
For assay [7], the target named is Protein kinase 7 (PK7), Plasmodium falciparum 3D7 (PF3D7_0213400) (UniProt Q7YTF7). Nature of the assay: inhibition of Plasmodium PK7 catalytic activity – biochemical, TCAMS antimalarial set, Kinase-Glo luminescence (AID 1159587). The conditions noted are these: recombinant PfPK7, Kinase-Glo ATP depletion luminescence.
Sequence of Protein kinase 7 (PK7), Plasmodium falciparum 3D7 (PF3D7_0213400) (Q7YTF7 1-343): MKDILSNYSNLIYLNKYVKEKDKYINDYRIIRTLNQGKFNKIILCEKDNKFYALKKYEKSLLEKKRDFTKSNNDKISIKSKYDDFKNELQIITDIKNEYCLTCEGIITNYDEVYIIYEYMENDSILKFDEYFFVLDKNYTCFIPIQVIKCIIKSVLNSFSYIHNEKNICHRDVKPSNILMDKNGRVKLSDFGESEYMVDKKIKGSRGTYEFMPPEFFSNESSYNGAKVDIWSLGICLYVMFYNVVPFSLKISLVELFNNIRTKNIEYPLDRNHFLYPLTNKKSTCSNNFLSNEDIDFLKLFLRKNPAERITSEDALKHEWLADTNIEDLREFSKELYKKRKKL
In assay [8] the target is Calcium-dependent protein kinase 4 (Plasmodium falciparum (isolate 3D7)) (UniProt Q8IBS5). Nature of the assay: PfCDPK4 kinase inhibitors, biochemical, TCAMS library (AID 1159588; cut-off not given, nearly all actives have IC50 up to about 0.91 µM). The conditions noted are these: recombinant PfCDPK4, Kinase-Glo ATP depletion luminescence.
Sequence of Calcium-dependent protein kinase 4 (Plasmodium falciparum (isolate 3D7)) (Q8IBS5 whole entry, looked up): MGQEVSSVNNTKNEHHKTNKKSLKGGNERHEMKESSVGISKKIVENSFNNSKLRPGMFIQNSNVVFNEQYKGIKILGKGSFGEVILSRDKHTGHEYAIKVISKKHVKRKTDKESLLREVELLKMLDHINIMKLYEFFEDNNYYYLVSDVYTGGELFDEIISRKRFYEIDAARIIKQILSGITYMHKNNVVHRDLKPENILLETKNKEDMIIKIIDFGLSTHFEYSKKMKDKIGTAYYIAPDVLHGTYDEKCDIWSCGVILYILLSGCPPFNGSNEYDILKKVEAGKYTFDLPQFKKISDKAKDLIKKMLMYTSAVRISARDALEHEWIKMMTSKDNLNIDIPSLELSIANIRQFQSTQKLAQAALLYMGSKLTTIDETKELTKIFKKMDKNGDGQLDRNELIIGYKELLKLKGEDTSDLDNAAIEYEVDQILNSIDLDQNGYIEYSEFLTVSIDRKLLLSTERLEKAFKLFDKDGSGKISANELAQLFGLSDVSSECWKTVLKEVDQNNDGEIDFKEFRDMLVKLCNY

By inhibition is commonly meant the drop in the measured response relative to a control, in per cent.

Unmarked numbers belong to inactive results. For some of these results: Measured potencies and affinities stand elsewhere. The source made the active and inactive calls. Unless noted, no rule for the calls is given here.

Sequence of Plasmodium falciparum protein kinase 6 (PK6, PF3D7_1337100) (Q8IDW1 1-305): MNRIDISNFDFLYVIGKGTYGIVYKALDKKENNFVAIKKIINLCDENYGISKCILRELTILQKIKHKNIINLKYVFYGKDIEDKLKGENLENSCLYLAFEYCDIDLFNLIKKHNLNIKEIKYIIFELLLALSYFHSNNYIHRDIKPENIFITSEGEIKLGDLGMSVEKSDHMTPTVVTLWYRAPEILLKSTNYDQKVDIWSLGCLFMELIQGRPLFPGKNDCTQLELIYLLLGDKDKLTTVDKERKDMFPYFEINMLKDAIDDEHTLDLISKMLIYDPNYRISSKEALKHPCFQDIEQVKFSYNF

Consider `COc1ccc(C=Cc2cc(N)c3ccccc3n2)cc1Br`, for which the growth inhibition in assay [1] is 88% (active); in assay [4], 101% (active). For the same compound, the figures for the inhibition in assay [2] and in assay [3] were 55% (active) and 2%, respectively. The result in assay [5], in assay [6], in assay [7] and in assay [8] was inactive.

Turning to `CC(C)C[C@H](NC(=O)c1cc2cc(OCCN3CCNCC3)ccc2o1)C(=O)NC1CC[C@@H](C)N(C(=O)Nc2ccc(Cl)cc2)CC1=O` (stereo not given in full), the growth inhibition in assay [1] is 92% (active); in assay [4], 90% (active). In addition, the inhibition in assay [2] is -3%; in assay [3] it was 6%. Moreover, the outcome in assay [5], in assay [6], in assay [7] and in assay [8] was inactive.

For `CCc1c[nH]c2c(N3CCCC3=O)cc(C(=O)N[C@@H](Cc3ccccc3)[C@H](O)CNC(C)(C)c3cccc(OC)c3)cc12`, the growth inhibition in assay [1] is 98% (active); in assay [4], 93% (active). Moreover, the inhibition is 0% in assay [2] and 2% in assay [3]. Also, the outcome in assay [5], in assay [6], in assay [7] and in assay [8] was inactive.

Consider `O=C(/C=C/c1ccc(Cl)c(Cl)c1)NCCCCCN1CCN(C(=O)Nc2ccc(Cl)c(C(F)(F)F)c2)CC1`, for which the growth inhibition is -3% in assay [1] and 100% (active) in assay [4]. For the same compound, the inhibition in assay [2] was 22%; in assay [3], 3%. In addition, the outcome in assay [5], in assay [6], in assay [7] and in assay [8] was inactive.

For the compound `CN(C)CCOc1ccc2[nH]c(-c3cccc(OCc4ccccc4)c3)nc2c1C#N`, the growth inhibition is 86% (active) in assay [1] and 100% (active) in assay [4]. The inhibition is 48% in assay [2] and -5% in assay [3]. For the same compound, the outcome in assay [5], in assay [6], in assay [7] and in assay [8] was inactive.

With `COc1ccc(CCNC(=O)c2cc3c(=O)n4cccc(C)c4nc3n(C)c2=N)cc1`, the growth inhibition in assay [1] and in assay [4] was 99% (active) in each case. Further, the inhibition was 22% in assay [2] and 4% in assay [3]. Besides, the outcome in assay [5], in assay [6], in assay [7] and in assay [8] was inactive.

Take `CC(Cc1ccc(OCC(=O)NCC2CCN(CCc3cccc(Cl)c3)CC2)cc1)NCCc1cccc(Cl)c1` (stereo not given): the growth inhibition in assay [1] is 85% (active); in assay [4] it was 96% (active). The inhibition was 100% (active) in assay [2] and -8% in assay [3]. Besides, the result in assay [5], in assay [6], in assay [7] and in assay [8] was inactive.

Consider `COc1ccccc1CCNC(=O)c1cnc(N2CCN(c3ccncc3)CC2)c(Cl)c1`, for which the values for the growth inhibition in assay [1] and in assay [4] were 54% (active) and 98% (active), respectively. The figures for the inhibition in assay [2] and in assay [3] were 30% and 4%, respectively. For the same compound, the result in assay [5], in assay [6], in assay [7] and in assay [8] was inactive.

As for `CCOC(=O)c1cnc2c(C(F)(F)F)cccc2c1Nc1ccc(O)cc1`, the growth inhibition in assay [1] is 67% (active); in assay [4], 96% (active). The inhibition in assay [2] was -7%; in assay [3], 2%. Besides, the outcome in assay [5], in assay [6], in assay [7] and in assay [8] was inactive.

With `FC(F)(F)c1ccc2nccc(NN=Cc3ccccc3)c2c1`, the growth inhibition in assay [1] is 2%; in assay [4], 92% (active). Besides, the inhibition is 7% in assay [2] and -1% in assay [3]. Besides, the outcome in assay [5], in assay [6], in assay [7] and in assay [8] was inactive.

For `Cc1ccc(S(=O)(=O)N2CCCN(C(=O)c3cc(-c4ccccc4)n[nH]3)CC2)cc1`, the growth inhibition is 93% (active) in assay [1] and 96% (active) in assay [4]. The inhibition is 11% in assay [2] and -2% in assay [3]. Besides, the outcome in assay [5], in assay [6], in assay [7] and in assay [8] was inactive.

`CCOc1ccc(-c2nonc2NC(=O)c2ccc(OC)cc2)cc1OCC`: the growth inhibition in assay [1] is 77% (active); in assay [4], 98% (active). The inhibition in assay [2] and in assay [3] was -1% in each case. Further, the outcome in assay [5], in assay [6], in assay [7] and in assay [8] was inactive.

Consider `CCOC(=O)c1ccc(-n2c(C)cc(C=C3SC(=Nc4ccccc4)N(C4CCCC4)C3=O)c2C)cc1`, for which the growth inhibition in assay [1] was 61% (active); in assay [4], 98% (active). The inhibition in assay [2] was 2%; in assay [3], 0%. In addition, the outcome in assay [5], in assay [6], in assay [7] and in assay [8] was inactive.

`O=C(Nc1ccc2c(c1)CCN2C1CCN(Cc2cc(F)cc(F)c2F)C1)c1ccco1` (stereo not given): the figures for the growth inhibition in assay [1] and in assay [4] were 95% (active) and 96% (active), respectively. Besides, the inhibition in assay [2] is -2%; in assay [3], 1%. In addition, the outcome in assay [5], in assay [6], in assay [7] and in assay [8] was inactive.

For the compound `CC(C)c1ccc(NC(=O)c2cccc(CN3CCCN(Cc4cccc(C#N)c4)CC3)c2)cc1`, the growth inhibition is 15% in assay [1] and 93% (active) in assay [4]. For the same compound, the inhibition in assay [2] is 48%; in assay [3] it was -5%. The outcome in assay [5], in assay [6], in assay [7] and in assay [8] was inactive.

In the case of `CN1CCCN(Cc2ccc(-c3cccc(NC(=O)c4ccc(C#N)cc4)c3)cc2)CC1`, the results for the growth inhibition in assay [1] and in assay [4] were 26% and 100% (active), respectively. Besides, the inhibition in assay [2] was 29%; in assay [3], -5%. Besides, the result in assay [5], in assay [6], in assay [7] and in assay [8] was inactive.

With `Cc1ccc(CN2CCCN(Cc3cccc(NC(=O)c4cc5ccccc5s4)c3)CC2)cc1C`, the figures for the growth inhibition in assay [1] and in assay [4] were 33% and 92% (active), respectively. Also, the inhibition in assay [2] was 44%; in assay [3], -3%. Further, the outcome in assay [5], in assay [6], in assay [7] and in assay [8] was inactive.

For the compound `COc1ccc2nccc(N3CCC(NCc4ccc5c(n4)NC(=O)CS5)CC3)c2n1`, the values for the growth inhibition in assay [1] and in assay [4] were 63% (active) and 100% (active), respectively. For the same compound, the inhibition in assay [2] was 14%; in assay [3], 6%. The result in assay [5], in assay [6], in assay [7] and in assay [8] was inactive.

In the case of `CCn1ccc2c(N3CCCC3=O)cc(C(=O)N[C@@H](Cc3ccccc3)[C@H](O)CNC(C)(C)CCCC(C)C)cc21`, the values for the growth inhibition in assay [1] and in assay [4] were 98% (active) and 96% (active), respectively. Further, the figures for the inhibition in assay [2] and in assay [3] were 11% and -3%, respectively. Moreover, the outcome in assay [5], in assay [6], in assay [7] and in assay [8] was inactive.

Take `CCN1CCC(N(Cc2ccc(-c3ccc(C(F)(F)F)cc3)cc2)C(=O)Cn2c(CCc3cccc(F)c3F)cc(=O)c3ccccc32)CC1`: the growth inhibition in assay [1] and in assay [4] was 94% (active) throughout. In addition, the inhibition in assay [2] is 100% (active); in assay [3], 3%. The result in assay [5], in assay [6], in assay [7] and in assay [8] was inactive.
